{"source": "PubChem BioAssay", "note": "The source made the active and inactive calls. The rule behind the calls is not given here."}
{"tested_on": "Aerobactin synthetase IucA (Klebsiella pneumoniae hvKP1)", "assay": "Biochemical IucA enzyme inhibition primary screen of the Spectrum library (AID 1346200);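 note: 100% = wells without compound and 0% = wells lacking enzyme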", "settings": "malachite green pyrophosphate, A620, at 8 µM, hits give low values"}
{"smiles": "CCCC1O[C@@H]2CC3C4CCC5=CC(=O)C=CC5(C)C4[C@@H](O)CC3(C)[C@]2(C(=O)CO)O1", "note": "(stereo partly drawn)", "activity remaining": "115% (inactive)"}
{"smiles": "OCCc1ccccc1", "activity remaining": "117% (inactive)"}
{"smiles": "C=CCSCC=C", "activity remaining": "109% (inactive)"}
{"smiles": "CC(=O)Nc1ccccc1", "activity remaining": "103% (inactive)"}
{"smiles": "NNC(=O)c1ccncc1", "activity remaining": "106% (inactive)"}
{"smiles": "CC(=O)Oc1ccc2c(c1C(C)C)CCC1C(C)(C)CCC[C@]21C", "note": "(stereo partly drawn)", "activity remaining": "97.3% (inactive)"}
{"smiles": "COc1ccc2c(c1)O[C@@H]1COc3cc(OC)c(OC)cc3[C@@H]1C2=O", "activity remaining": "111% (inactive)"}
{"smiles": "C[C@@H]1CC[C@@]2(OC1)OC1CC3C4CC=C5C[C@@H](O)CC[C@]5(C)C4CC[C@]3(C)C1[C@@H]2C", "note": "(stereo partly drawn)", "activity remaining": "104% (inactive)"}
{"smiles": "C=C1C2CC[C@@]3(C)[C@H](c4ccoc4)OC(=O)C[C@]13O[C@H]1CC(=O)C(C)(C)C(CC(=O)OC)C21C", "note": "(stereo partly drawn)", "activity remaining": "124% (inactive)"}
{"smiles": "O=c1c(O)c(-c2ccc(O)c(O)c2)oc2c(O[C@@H]3O[C@H](CO)[C@H](O)[C@@H](O)[C@H]3O)c(O)cc(O)c12", "activity remaining": "96.1% (inactive)"}
{"smiles": "C[C@]12CCC(=O)C=C1C=CC1C2CC[C@@]2(C)C1CC[C@@]21CCC(=O)O1", "note": "(stereo partly drawn)", "activity remaining": "119% (inactive)"}
{"smiles": "Cn1c(=O)[nH]c(=O)c2[nH]cnc21", "activity remaining": "109% (inactive)"}
{"smiles": "O=C(O)[C@H](O)[C@@](O)(Cc1ccc(O)cc1)C(=O)O", "activity remaining": "103% (inactive)"}
{"smiles": "CCCCCCCCCc1ccc(OCCOCCOCCOCCOCCOCCOCCOCCOCCO)cc1", "activity remaining": "109% (inactive)"}
{"smiles": "C/C=C1\\[C@H]2C=C(C)C[C@]1(N)c1ccc(=O)[nH]c1C2", "activity remaining": "122% (inactive)"}
{"smiles": "CCC(=O)OC1[C@@H]2CC3=C4CC(=O)O[C@@H](c5ccoc5)[C@]4(C)CCC3C(C)(C2=O)[C@@H](CC(=O)OC)C1(C)C", "note": "(stereo partly drawn)", "activity remaining": "121% (inactive)"}
{"smiles": "CCN1CCN(c2cc3c(cc2F)c(=O)c(C(=O)O)cn3C2CC2)CC1", "activity remaining": "100% (inactive)"}
{"smiles": "CCCCCCCCCCCCCCCC(=O)OC/C=C(C)/C=C/C=C(C)/C=C/C1=C(C)CCCC1(C)C", "activity remaining": "89% (inactive)"}
{"smiles": "CCn1cc(C(=O)O)c(=O)c2cc(F)c(N3CCNCC3)nc21", "activity remaining": "91.3% (inactive)"}
{"smiles": "CC(C)C(C)/C=C/C(C)C1CCC2C3=CC=C4CC(O)CCC4(C)C3CCC21C", "note": "(stereo not drawn)", "activity remaining": "111% (inactive)"}
{"smiles": "C=C1CC[C@H](O)C/C1=C/C=C1\\CCCC2(C)C1CCC2C(C)CCCC(C)C", "note": "(stereo partly drawn)", "activity remaining": "113% (inactive)"}
{"smiles": "CC(=O)N[C@@H](CCC(=O)O)C(=O)O", "activity remaining": "92.3% (inactive)"}
{"smiles": "COc1c2ccoc2cc2oc(=O)ccc12", "activity remaining": "102% (inactive)"}
